# Source: PMC8222333, “AsCas12a ultra nuclease facilitates the rapid generation of therapeutic cell medicines”
# Numbering of substitutions follows the chain as printed.
# B1: AGCC (dsDNA)
# DNA 1: GCTATCTAGTGCTCAGTACGCACTGAGCCAGGAAACTTCTGGCAGGACCAGGTCATGAGATCGGAAGAGCACACGTCTGAACTCCAGTCA
# DNA 2: TGACTGGAGTTCAGACGTGTGCTCTTCCGATCTCATGACCTGGTCCTGCCAGAAGTTTCCTGGCTCAGTGCGTACTGAGCACTAGATAGC
# RNA: AAUUUCUACUCUUGUAGAUAGGAAACUUCUGGCAGGACC
# B2: CAAG (dsDNA)
# DNA 1: B1 DNA 1 with A26C, G27A, C28A, C29G
# DNA 2: B1 DNA 2 with G62C, G63T, C64T, T65G
# RNA: B1 RNA
# B3: CAAA (dsDNA)
# DNA 1: B1 DNA 1 with A26C, G27A, C28A, C29A
# DNA 2: B1 DNA 2 with G62T, G63T, C64T, T65G
# RNA: B1 RNA
# B4: CAAC (dsDNA)
# DNA 1: B1 DNA 1 with A26C, G27A, C28A
# DNA 2: B1 DNA 2 with G63T, C64T, T65G
# RNA: B1 RNA
# B5: AGCT (dsDNA)
# DNA 1: B1 DNA 1 with C29T
# DNA 2: B1 DNA 2 with G62A
# RNA: B1 RNA
# B6: CACG (dsDNA)
# DNA 1: B1 DNA 1 with A26C, G27A, C29G
# DNA 2: B1 DNA 2 with G62C, C64T, T65G
# RNA: B1 RNA
# B7: ATCG (dsDNA)
# DNA 1: B1 DNA 1 with G27T, C29G
# DNA 2: B1 DNA 2 with G62C, C64A
# RNA: B1 RNA
# B8: CAGA (dsDNA)
# DNA 1: B1 DNA 1 with A26C, G27A, C28G, C29A
# DNA 2: B1 DNA 2 with G62T, G63C, C64T, T65G
# RNA: B1 RNA
# B9: ATCC (dsDNA)
# DNA 1: B1 DNA 1 with G27T
# DNA 2: B1 DNA 2 with C64A
# RNA: B1 RNA
# B10: AGCG (dsDNA)
# DNA 1: B1 DNA 1 with C29G
# DNA 2: B1 DNA 2 with G62C
# RNA: B1 RNA
# B11: CACC (dsDNA)
# DNA 1: B1 DNA 1 with A26C, G27A
# DNA 2: B1 DNA 2 with C64T, T65G
# RNA: B1 RNA
# B12: CAGC (dsDNA)
# DNA 1: B1 DNA 1 with A26C, G27A, C28G
# DNA 2: B1 DNA 2 with G63C, C64T, T65G
# RNA: B1 RNA
# B13: AGGC (dsDNA)
# DNA 1: B1 DNA 1 with C28G
# DNA 2: B1 DNA 2 with G63C
# RNA: B1 RNA
# B14: CAAT (dsDNA)
# DNA 1: B1 DNA 1 with A26C, G27A, C28A, C29T
# DNA 2: B1 DNA 2 with G62A, G63T, C64T, T65G
# RNA: B1 RNA
# B15: CACA (dsDNA)
# DNA 1: B1 DNA 1 with A26C, G27A, C29A
# DNA 2: B1 DNA 2 with G62T, C64T, T65G
# RNA: B1 RNA
# B16: ATAC (dsDNA)
# DNA 1: B1 DNA 1 with G27T, C28A
# DNA 2: B1 DNA 2 with G63T, C64A
# RNA: B1 RNA
# B17: ATGG (dsDNA)
# DNA 1: B1 DNA 1 with G27T, C28G, C29G
# DNA 2: B1 DNA 2 with G62C, G63C, C64A
# RNA: B1 RNA
# Target: dAsCas12a S542R (Acidaminococcus sp., UniProt U2UMQ6 1-1307, S542R;D908A;E993A;D1235A)
# Assay: Spec-seq (native PAGE EMSA with sequencing of bound and unbound); 25 mM Tris-HCl pH 7.4, 150 mM KCl, 5 mM MgCl2, 10% glycerol, 1 mM DTT, 40 ng/uL salmon sperm DNA; 400 nM Cas12a, 480 nM crRNA, 50 nM library, 37 C 1 h; native PAGE at room temperature; high values mean tight binding
# Settings: protein: recombinant
# 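Also: relative affinity from the bound to unbound sequence frequency ratio in Spec-seq.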
row,Binder,binding signal [lnKA]
1,B1,-8.34
2,B2,-8.58
3,B3,-8.57
4,B4,-8.83
5,B5,-8.99
6,B6,-8.68
7,B7,-6.64
8,B8,-8.93
9,B9,-4.3
10,B10,-8.91
11,B11,-8.05
12,B12,-8.95
13,B13,-8.3
14,B14,-8.59
15,B15,-8.06
16,B16,-8.39
17,B17,-8.74

# Target: d-enCas12a (Acidaminococcus sp., UniProt U2UMQ6 1-1307, E174R;S542R;K548R;D908A;E993A;D1235A)
# Assay: as above
# Settings: protein: recombinant
row,Binder,binding signal [lnKA]
1,B1,-2.31
2,B2,-5.75
3,B3,-5.66
4,B4,-5.54
5,B5,-4.97
6,B6,-4.44
7,B7,-3.44
8,B8,-5.81
9,B9,-0.902
10,B10,-4.77
11,B11,-1.94
12,B12,-5.94
13,B13,-5.79
14,B14,-5.72
15,B15,-2.71
16,B16,-4.61
17,B17,-5.71

# Target: d-enCas12a-Ultra (Acidaminococcus sp., UniProt U2UMQ6 1-1307, E174R;S542R;K548R;M537R;F870L;D908A;E993A;D1235A)
# Assay: as above
# Settings: protein: recombinant
row,Binder,binding signal [lnKA]
1,B1,-0.527
2,B2,-3.48
3,B3,-3.35
4,B4,-3.19
5,B5,-1.83
6,B6,-1.41
7,B7,-0.793
8,B8,-3.41
9,B9,-0.294
10,B10,-1.73
11,B11,-0.454
12,B12,-3.45
13,B13,-3.34
14,B14,-3.43
15,B15,-0.596
16,B16,-1.84
17,B17,-3.4
